Measured values from PubChem BioAssay AID1159580 (chemical genetic matrix, 2015).
Where “and” joins values, the source holds several entries; their conditions need not be identical. Equal values may be shown once. Among all 5,500 compounds or so, about 2,000 (36%) were called active. Not shown: some 18% with an inconclusive outcome. Rule as the data show it: active = normalized growth mostly below about 0.91 (no sharp cut-off); inconclusive = no clear call, values can overlap the other calls; inactive = mostly above about 0.92. The list shows a part of the results.

Assay: chemical genetic growth profiling, strain panel (AID 1159580);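 also: tested at 20 µM; growth read once vehicle control cultures reached saturation at 30 °C; 1 = growth at the plate median or of vehicle wells; lower values mean less growth of the strain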
Conditions: growth OD

Measured: normalized growth

O=c1[nH]c2cc(Cl)c(Cl)cc2[nH]c1=O
active: S. cerevisiae deletion strains, locus YLR330W, strain CHS5, active compounds read low 0.894
inactive: S. cerevisiae deletion strains, locus YJR075W, strain HOC1, active compounds read low 1 and 1.01 | S. cerevisiae deletion strains, locus YKL009W, strain mrt4, active compounds read low 1.02 | S. cerevisiae deletion strains, locus YKL068W, active compounds read low 1.02 | S. cerevisiae deletion strains, locus YKL085W, strain MDH1 (second series), active compounds read low 1.01 | S. cerevisiae deletion strains, locus YKL085W, strain MDH1, active compounds read low 1.01 | S. cerevisiae deletion strains, locus YKL160W, strain elf1, active compounds read low 0.988 | S. cerevisiae deletion strains, locus YKL190W, strain CNB1, active compounds read low 1.01 | S. cerevisiae deletion strains, locus YKR001C, strain vps1, active compounds read low 1.05 | S. cerevisiae deletion strains, locus YKR026C, strain gcn3, active compounds read low 0.989 | S. cerevisiae deletion strains, locus YKR091W, strain srl3, active compounds read low 0.987 | S. cerevisiae deletion strains, locus YLL001W, strain dnm1, active compounds read low 0.992 | S. cerevisiae deletion strains, locus YLL026W, active compounds read low 0.988 | S. cerevisiae deletion strains, locus YLL041C, strain sdh2, active compounds read low 0.995 | S. cerevisiae deletion strains, locus YLR027C, strain aat2, active compounds read low 0.957 | S. cerevisiae deletion strains, locus YLR039C, strain RIC1, active compounds read low 1.04 | S. cerevisiae deletion strains, locus YLR058C, strain SHM2, active compounds read low 1.01 | S. cerevisiae deletion strains, locus YLR102C, strain apc9, active compounds read low 1.02 | S. cerevisiae deletion strains, locus YLR221C, strain rsa3, active compounds read low 0.955 | S. cerevisiae deletion strains, locus YLR258W, strain gsy2, active compounds read low 0.99 | S. cerevisiae deletion strains, locus YLR262C, strain YPT6 (second series), active compounds read low 0.989 | S. cerevisiae deletion strains, locus YLR262C, strain YPT6, active compounds read low 1.04 | S. cerevisiae deletion strains, locus YLR268W, strain sec22, active compounds read low 1.03 | S. cerevisiae deletion strains, locus YLR320W, strain mms22, active compounds read low 0.963 | S. cerevisiae deletion strains, locus YLR342W, strain FKS1 (second series), active compounds read low 0.99 | S. cerevisiae deletion strains, locus YLR342W, strain FKS1, active compounds read low 0.988 | S. cerevisiae deletion strains, locus YLR357W, strain rsc2, active compounds read low 0.984 | S. cerevisiae deletion strains, locus YLR370C, strain arc18, active compounds read low 0.995 | S. cerevisiae deletion strains, locus YLR371W, strain rom2, active compounds read low 1.03 | S. cerevisiae deletion strains, locus YLR384C, strain iki3, active compounds read low 1.01 | S. cerevisiae deletion strains, locus YLR418C, strain cdc73, active compounds read low 1.07 | S. cerevisiae deletion strains, locus YML016C, strain PPZ1, active compounds read low 1.01 | S. cerevisiae deletion strains, locus YML032C, strain rad52, active compounds read low 1.04 | S. cerevisiae deletion strains, locus YML120C, strain ndi1, active compounds read low 1.02 | S. cerevisiae deletion strains, locus YML124C, strain tub3, active compounds read low 1.02 | S. cerevisiae deletion strains, locus YMR058W, strain fet3, active compounds read low 0.994 | S. cerevisiae deletion strains, locus YMR078C, strain ctf18, active compounds read low 1.03 | S. cerevisiae deletion strains, locus YMR125W, strain sto1, active compounds read low 0.994 | S. cerevisiae deletion strains, locus YMR129W, active compounds read low 1.01 | S. cerevisiae deletion strains, locus YMR205C, strain PFK2, active compounds read low 0.974 | S. cerevisiae deletion strains, locus YMR223W, strain ubp8, active compounds read low 1.03 | S. cerevisiae deletion strains, locus YMR231W, strain pep5, active compounds read low 0.996 | S. cerevisiae deletion strains, locus YMR263W, strain SAP30, active compounds read low 1 | S. cerevisiae deletion strains, locus YMR307W, strain GAS1, active compounds read low 1.03 and 1.01 | S. cerevisiae deletion strains, locus YNL067W, strain RPL9B, active compounds read low 1.01 | S. cerevisiae deletion strains, locus YNL071W, strain lat1, active compounds read low 0.999 | S. cerevisiae deletion strains, locus YNL128W, strain TEP1, active compounds read low 1.02 | S. cerevisiae deletion strains, locus YNL153C, strain GIM3, active compounds read low 1.01 | S. cerevisiae deletion strains, locus YNL175C, strain NOP13, active compounds read low 0.996 | S. cerevisiae deletion strains, locus YNL197C, strain WHI3, active compounds read low 0.975 | S. cerevisiae deletion strains, locus YNL209W, strain ssb2, active compounds read low 1 | S. cerevisiae deletion strains, locus YNL224C, strain SQS1, active compounds read low 1 | S. cerevisiae deletion strains, locus YNL233W, strain BNI4, active compounds read low 1 | S. cerevisiae deletion strains, locus YNL248C, strain rpa49, active compounds read low 1.01 | S. cerevisiae deletion strains, locus YNL250W, strain rad50, active compounds read low 1.03 | S. cerevisiae deletion strains, locus YNL271C, strain bni1, active compounds read low 1.04 | S. cerevisiae deletion strains, locus YNL298W, strain CLA4, active compounds read low 1.03 | S. cerevisiae deletion strains, locus YNL307C, strain MCK1, active compounds read low 1.04 | S. cerevisiae deletion strains, locus YNL322C, strain KRE1 (second series), active compounds read low 0.985 | S. cerevisiae deletion strains, locus YNL322C, strain KRE1, active compounds read low 1 | S. cerevisiae deletion strains, locus YNR049C, strain mso1, active compounds read low 0.992 | S. cerevisiae deletion strains, locus YNR052C, strain pop2, active compounds read low 1.03 | S. cerevisiae deletion strains, locus YOL006C, strain TOP1, active compounds read low 1.05 | S. cerevisiae deletion strains, locus YOL012C, strain htz1 1.66 | S. cerevisiae deletion strains, locus YOL147C, strain pex11, active compounds read low 1.03 | S. cerevisiae deletion strains, locus YOR001W, strain rrp6, active compounds read low 0.959 | S. cerevisiae deletion strains, locus YOR061W, strain CKA2, active compounds read low 1.02 | S. cerevisiae deletion strains, locus YOR069W, strain VPS5, active compounds read low 1.01 | S. cerevisiae deletion strains, locus YOR070C, strain gyp1, active compounds read low 0.97 | S. cerevisiae deletion strains, locus YOR080W, strain dia2, active compounds read low 0.983 | S. cerevisiae deletion strains, locus YOR083W, strain WHI5 (second series), active compounds read low 0.984 | S. cerevisiae deletion strains, locus YOR083W, strain WHI5, active compounds read low 0.982 | S. cerevisiae deletion strains, locus YOR106W, strain vam3, active compounds read low 1.01 | S. cerevisiae deletion strains, locus YOR136W, strain idh2, active compounds read low 1.04 | S. cerevisiae deletion strains, locus YOR144C, strain elg1, active compounds read low 1.02 | S. cerevisiae deletion strains, locus YOR184W, strain ser1, active compounds read low 1.03 | S. cerevisiae deletion strains, locus YOR265W, strain rbl2, active compounds read low 0.987 | S. cerevisiae deletion strains, locus YOR270C, strain vph1, active compounds read low 0.96 | S. cerevisiae deletion strains, locus YOR290C, strain snf2, active compounds read low 0.971 | S. cerevisiae deletion strains, locus YOR316C, strain cot1, active compounds read low 1.02 | S. cerevisiae deletion strains, locus YPL051W, strain arl3, active compounds read low 0.961 | S. cerevisiae deletion strains, locus YPL055C, strain LGE1, active compounds read low 1.02 | S. cerevisiae deletion strains, locus YPL078C, strain atp4, active compounds read low 0.997 | S. cerevisiae deletion strains, locus YPL106C, strain sse1, active compounds read low 0.97 | S. cerevisiae deletion strains, locus YPL240C, strain hsp82, active compounds read low 0.988 | S. cerevisiae deletion strains, locus YPL241C, strain CIN2, active compounds read low 1.01 | S. cerevisiae deletion strains, locus YPR119W, strain clb2, active compounds read low 1.03 | S. cerevisiae deletion strains, locus YPR141C, strain kar3, active compounds read low 1.03 | S. cerevisiae deletion strains, locus YPR163C, strain tif3, active compounds read low 1.04 | S. cerevisiae deletion strains, locus YPR167C, strain met16, active compounds read low 1.02 | S. cerevisiae deletion strains, strain wtn01, active compounds read low 1.02 | S. cerevisiae strains, strain wild type, active compounds read low 1.01
